Assay outcomes (PubChem)
Wee1 stabilizer: Wee1 degradation inhibitors, primary screen, cell-based, HeLa, Wee1K328M-luciferase, luminescence. Wee1-like protein kinase (Homo sapiens), P30291. HeLa Luc-Wee1K328M stability; 100% = proteasome inhibitor MG132 effect. reporter increase, % at 5 µM. 1.2% of 220,000 active. AID 1321, 2008;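 active means activation above the mean of all tested compounds plus 3 SD, set per screening run, cut at about 8.8% in these data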;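 further: cells exposed to compound for 20 h before luminescence read; 0% = DMSO alone and 100% = MG132 at 30 µM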
Target sequence (P30291 whole entry K328M): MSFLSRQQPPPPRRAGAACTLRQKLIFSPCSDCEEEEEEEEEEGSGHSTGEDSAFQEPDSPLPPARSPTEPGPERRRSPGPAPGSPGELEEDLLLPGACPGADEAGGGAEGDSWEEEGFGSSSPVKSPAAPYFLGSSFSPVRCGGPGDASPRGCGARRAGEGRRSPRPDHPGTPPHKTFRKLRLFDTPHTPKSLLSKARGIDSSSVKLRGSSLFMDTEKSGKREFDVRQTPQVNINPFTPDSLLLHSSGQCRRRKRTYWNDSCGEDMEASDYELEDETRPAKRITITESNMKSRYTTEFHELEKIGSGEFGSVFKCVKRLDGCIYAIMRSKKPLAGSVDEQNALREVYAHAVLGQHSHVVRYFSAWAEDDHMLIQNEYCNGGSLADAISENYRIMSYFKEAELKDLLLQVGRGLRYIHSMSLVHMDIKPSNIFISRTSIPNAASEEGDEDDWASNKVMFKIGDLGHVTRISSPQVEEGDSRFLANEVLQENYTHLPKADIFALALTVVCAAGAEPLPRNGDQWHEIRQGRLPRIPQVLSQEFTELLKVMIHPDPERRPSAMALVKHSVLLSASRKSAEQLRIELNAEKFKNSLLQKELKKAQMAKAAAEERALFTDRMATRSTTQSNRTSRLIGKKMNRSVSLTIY
HSV augment: enhancers of HSV replication in host cells, fold increase, host cell viability; HSV replication augmentation in cells; maximum fold increase; 0.005% of 220,000 active; AID 1956, 2009; in the data active means maximum fold increase above about 1.5; inconclusive means no clear call, values can overlap the other calls; tested in PC3 cells
zVAD death inh: inhibitors of zVAD-triggered necroptosis, primary screen, L929 cells | L929 zVAD necroptosis rescue, ATP luminescence, 24 h; with zVAD 60 µM | viability rescue, % at 10 µM | 0.38% of 220,000 active;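 active means activation, scaled between plate controls, above about 75%, limit read from the data; inactive means activation under that limit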;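 further: 0% = zVAD with DMSO and 100% = DMSO alone without zVAD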
V-ATPase pHluor: regulators of yeast V-ATPase proton pumping, primary screen, pHLuorin cytosolic pH fluorescence. 0.37% of 350,000 active. AID 504577, 2011. S. cerevisiae. response, % at 10 µM; in the data active means response mostly above about 7.3%, no sharp cut-off; inactive means mostly below about 5.4%; further: actives read high
TNF death inh: inhibitors of TNF-alpha triggered necroptosis, primary screen, cell-based, Jurkat FADD-/-, single concentration; 0.068% of 220,000 active; Jurkat FADD-/- TNF necroptosis rescue, ATP luminescence, 24 h; 0 = TNF only, 100 = no-TNF cells; activation (protection from cell death), % at 10 µM;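 active means activation, meaning protection from cell death, of at least 50% relative to plate controls; inactive means activation below 50%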;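 further: necroptosis triggered by 40 ng/mL TNF-alpha added together with compound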
zVAD necrop conf: inhibitors of zVAD-triggered necroptosis in L929, confirmation, L929 cells, duplicate runs | 16% of 760 active | shares compounds with zVAD death inh | activation (protection from necroptosis), % at 10 µM | L929 zVAD-induced necroptosis rescue, ATP luminescence, 24 h;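 active means mean protection from necroptosis of at least 50% over duplicate tests; inactive means mean protection below 50%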;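 further: 0% = cells with zVAD alone and 100% = vehicle cells without zVAD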
An asterisk follows results filed as active; i = inactive; ? = inconclusive; nt = not tested or not shown. Hits are enriched below; roughly 1.4% of the tested compounds scored in any of these assays.

SMILES | Wee1 stabilizer | HSV augment | zVAD death inh | V-ATPase pHluor | TNF death inh | zVAD necrop conf
CC(C(=O)Nc1nncs1)N1C(=O)C2C3C=CC(C3)C2C1=O (stereo not drawn) | 0 | i | 78* | 0 | 1 | 0
O=C(NC1CCCCC1)c1ccc(-c2cccc([N+](=O)[O-])c2)o1 | nt | nt | nt | 1 | nt | nt
CSc1nnc2n(CCc3ccccc3)c(=O)c3c4c(sc3n12)CCCC4 | -4 | nt | 0 | nt | -1 | nt
COc1ccc(NC(=O)Nc2cc(C)cc(C)c2)cn1 | 7 | i | 5 | 4 | 4 | nt
O=C(CCl)NN1C(=O)NC2(CCCCC2)C1=O | 8 | i | 0 | -3 | 0 | nt
CCCC(=O)Nc1cccc(C(=O)Nc2nccs2)c1 | 2 | i | 98* | -5 | 13 | 35
CC(=O)N(C)c1ccc(NC(=O)Nc2ccc(C)cc2)cc1 | 4 | i | 77* | 3 | -1 | 37
COc1ccccc1C(=O)NC(=O)COC(=O)CCS(=O)(=O)c1ccc(C)cc1 | nt | nt | nt | 0 | nt | nt
N#CCCCN1C(=O)C(=C(C#N)C#N)c2ccccc21 | -1 | i | 76* | 0 | -1 | 0
O=C(NN1C(=O)NC2(CCCCC2)C1=O)c1ccc(Cl)c(Cl)c1 | nt | nt | nt | 2 | nt | nt
COc1ccc(NC(=O)c2cc3cccc(OC)c3oc2=Nc2ccc(C(=O)O)cc2)cc1OC | -1 | i | 82* | -1 | -6 | 11
CCC(C)c1ccc(OCC(=O)Nc2ccc3[nH]c(=O)[nH]c3c2)cc1 (stereo not drawn) | 6 | i | 78* | 2 | 2 | 40
CC(C)C(=O)Nc1cccc(-c2cn3ccccc3n2)c1 | 1 | i | 0 | 3 | 0 | nt
O=C(N/N=C\c1cccc(Cl)c1)c1n[nH]c2c1CCCC2 | 3 | i | 83* | -1 | 6 | 28
CCN(CCO)c1ccc(N=Nc2cc(C)[nH]n2)cc1 | 2 | i | 85* | 3 | 26 | 34
CCCCN(CC)CCCNC(=O)c1cc2c(=O)n(C)c3ccccc3c2n1C | 5 | i | 80* | -4 | -1 | 34
C/C(CC(=O)NC(C)C)=N\NC(=O)C(c1ccccc1)c1ccccc1 | -1 | i | 82* | -1 | 30 | 40
Fc1cccc(/C=N/Nc2ccccn2)c1 | 2 | i | 76* | 1 | 20 | 1
COc1ccccc1NC(=O)c1ccc(-c2nn(C)c(=O)c3ccccc23)cc1 | -2 | i | 78* | -1 | 0 | 0
Cc1ccc(NC(=O)C(OC(=O)c2ccc(NC(N)=O)cc2)c2ccccc2)cc1Cl (stereo not drawn) | -3 | i | 85* | 0 | 8 | 70*
CC(C)(C)/C(O)=C/c1nc2ccccc2oc1=O | 4 | i | 88* | -3 | 10 | 8
CCC(C)[C@H](NC(=O)OC(C)(C)C)C(=O)N/N=C/c1cccc2nccnc12 (stereo partly drawn) | -1 | i | 0 | 6 | -2 | nt
N#Cc1c(C(F)(F)F)cc(-c2cccs2)nc1SCc1ccc(Cl)nc1 | 2 | i | 0 | 1 | -4 | nt
C/C(=C\c1ccccc1)C(=O)Nc1nccs1 | -1 | i | 10 | 0 | 5 | nt
CCCCCn1c(CN2CCCCC2C)nc2c1c(=O)n(C)c(=O)n2C (stereo not drawn) | -3 | i | -1 | 5 | 0 | nt
SMILES | Wee1 stabilizer | HSV augment | zVAD death inh | V-ATPase pHluor | TNF death inh | zVAD necrop conf
c1ccc(-c2cn3ccccc3n2)cc1 | nt | nt | nt | -1 | nt | nt
Cc1cccc2c1-c1sc(C(=O)Nc3nccs3)cc1CO2 | 2 | i | 63 | 5 | 3 | nt
O=C(Nc1ccc(F)cc1)Nc1ccc(N2CCCC2)c(S(=O)(=O)Nc2ccccc2Cl)c1 | -1 | i | 76* | -4 | 2 | 72*
CC1(C)CC[C@]2(C(=O)n3ccnc3)CC[C@]3(C)[C@H](C(=O)C=C4[C@@]5(C)C=C(C#N)C(=O)C(C)(C)[C@@H]5CC[C@]43C)[C@@H]2C1 | nt | nt | nt | 8 | nt | nt
CC(=O)c1ccc(OCC(=O)Nc2ccc3c(c2)CCC3)cc1 | -3 | i | 75* | -2 | -2 | 0
Cc1ccc2nc(-c3ccc(NC(=O)COC(=O)c4ccc(Br)o4)cc3)sc2c1 | 7 | i | 1 | -1 | 1 | nt
COc1cc(/C=N/Nc2ccccn2)cc(OC)c1O | 0 | i | 12 | 1 | 33 | nt
N#CC(C#N)=C1C=CC=CN1/C(=C\c1ccco1)C(=O)c1ccc(-c2ccccc2)cc1 | -1 | nt | 99* | -5 | -4 | 25
CC1CN(S(=O)(=O)c2ccc(C(=O)Nc3nccs3)cc2)CC(C)O1 (stereo not drawn) | -2 | i | 84* | -1 | 23 | 5
CCCn1c(=O)c(-c2nc3ccccc3[nH]2)c(O)c2ccccc21 | -1 | i | 71 | -1 | 0 | nt
CC(=O)N(C(C)=O)c1ncc2c([nH]c3ccccc32)c1C#N | 6 | i | 87* | 5 | -11 | 44
O=C(Oc1ccc(-c2cnc3ccccc3n2)cc1)c1cccc([N+](=O)[O-])c1 | 3 | i | 94* | -2 | -4 | 2
O=C(Nc1nsc(-c2ccccc2)n1)c1cccs1 | 6 | i | 75* | 3 | -1 | 0
O=C(Oc1ccc(-c2cnc3ccccc3n2)cc1)c1ccc(Br)o1 | -2 | i | 85* | 3 | 0 | 6
O=C(COC(=O)/C=C/c1cccc(C(F)(F)F)c1)NCc1ccccc1 | 1 | i | 1 | -1 | 2 | nt
CCCCc1cn([C@@H](CCCCNC(=O)OC(C)(C)C)C(=O)N2CCN(C(=O)OC(C)(C)C)CC2)nn1 | 5 | i | -1 | 1 | 0 | nt
CC(=O)c1cnc2cc(-c3ccccc3)nn2c1C | -3 | i | 82* | -4 | -1 | 2
CCN1C(=O)CC(N2CCN(c3ccc(C(=O)c4ccccc4)cc3)CC2)C1=O (stereo not drawn) | 6 | i | 0 | -2 | -2 | nt
COc1ccc(S(=O)(=O)NCCC(=O)NC2CCCCCCC2)cc1 | 0 | i | 81* | 3 | 0 | 21
O=C(NCc1ccccc1)C1CCCN(C(=O)NCc2ccccc2)C1 (stereo not drawn) | nt | nt | nt | -1 | nt | nt
O=C(N/N=C/c1cccnc1)c1cccc(Cl)c1 | nt | nt | nt | 2 | nt | nt
Cc1cc(/C=C2\SC(=O)N(C)C2=O)c(C)n1-c1ccc(O)cc1 | nt | nt | nt | -1 | nt | nt
O=C(Nc1ccccc1Cl)NC1(C(=O)N2CCC(O)CC2)CCCCC1 | nt | nt | nt | -4 | nt | nt
C(=N\Nc1ccccn1)/c1ccc2c(c1)OCCO2 | 4 | i | 83* | 0 | 19 | 2
CC(C)OCCCNC(=O)c1cc2c(=O)n(C)c3ccccc3c2n1C | 4 | i | 10 | 0 | 0 | nt
Nc1cc(C(=O)OCC(=O)NNC(=O)c2ccccc2)ccc1Cl | nt | nt | nt | -1 | nt | nt
Cc1cc(C(=O)OCC(=O)N2CCN(C(=O)c3ccco3)CC2)c(C)n1-c1ccc(F)cc1 | 1 | i | 87* | 2 | -2 | 35
CCN(c1ccccc1)S(=O)(=O)c1ccc(Oc2ccccc2C(C)=O)nc1 | nt | nt | nt | -1 | nt | nt
